{"source": "PubChem BioAssay (NCATS)", "note": "Records with an inconclusive call do not appear. Active and inactive are the calls of the source. The call rests on the fitted dose curve; in most records, active means well fitted inhibition curve with a large enough effect; inconclusive means small, poorly fitted or top-dose-only effect; inactive means no such curve, though single readings can be large or run the other way. On the % scale 0 is the no-effect control and ±100 the full control effect.", "data": [{"experiment": "Primary qHTS for small molecule stabilizers of the endoplasmic reticulum resident proteome: Secreted ER Calcium Modulated Protein (SERCaMP) assay (AID 1508630)", "details": "SH-SY5Y GLuc-SERCaMP (Gaussia luciferase released on ER calcium loss) secretion, thapsigargin, luminescence; series mostly up to 38.4 µM; activity change, negative = inhibition: at the top concentration", "procedure,_shortened": "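GLuc-SERCaMP-expressing SH-SY5Y cells, pretreated 16 h with compound, are challenged with thapsigargin to empty ER calcium stores; after 4 h, coelenterazine is added directly to the medium and luminescence is imaged.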", "values": [{"smiles": "Cc1onc(-c2ccccc2)c1-c1ccc(S(N)(=O)=O)cc1", "activity change, negative = inhibition": "43.5% (inactive)"}, {"smiles": "O=C(O)Cc1ccc(CCNS(=O)(=O)c2ccc(Cl)cc2)cc1", "activity change, negative = inhibition": "-7.39% (inactive)"}, {"smiles": "CCOC(=O)[C@H](CCc1ccccc1)N[C@@H](C)C(=O)N1CCC[C@H]1C(=O)O", "activity change, negative = inhibition": "-28.4% (inactive)"}, {"smiles": "O=c1[nH]c(=O)n([C@H]2C[C@H](O)[C@@H](CO)O2)cc1I", "activity change, negative = inhibition": "-10.9% (inactive)"}, {"smiles": "OCCN1C[C@H](O)[C@@H](O)[C@H](O)[C@H]1CO", "activity change, negative = inhibition": "-11.6% (inactive)"}]}]}
